# Source: PubChem BioAssay (National Center for Advancing Translational Sciences (NCATS))
# The list is not random: actives were taken first. Their share in the collection is about 12%.
# BAZ2B inh = blocks human BAZ2B. Q9UIF8. AlphaScreen BAZ2B-H3K14Ac peptide displacement. Potency, µM (top dose mostly 114 µM), actives largely listed as inhibitors. actives 4.4% (n = 360,000); also: nearly all actives have a fitted effect of over 60% in size
#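 BAZ2B 50 nM plus b-H3(5-23)K14Ac 50 nM, PBS pH 7.4/0.01% Tween-20, 30 min RT; compound added (max 110 uM), 30 min RT; streptavidin donor/Ni-chelate acceptor beads 10 ug/mL final, 20 min dark; AlphaScreen read.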
# HP1b binding inh = inhibitors of HP1-beta chromodomain binding to methylated histone tails; P83916; AlphaScreen HP1-beta / biotin-H3K9me3 peptide binding; Potency, µM (highest dose often 114 µM), actives largely listed as inhibitors; actives 0.56% (n = 390,000); also: nearly all actives have a fitted effect of over 70% in size
#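 AlphaScreen: HP1-beta (50 nM) preformed 30 min with biotin-H3(1-18)K9me3 peptide (50 nM) in PBS pH 7.4, 0.01% Tween-20. Compound added for 30 min at RT, then streptavidin donor/nickel chelate acceptor beads (10 ug/mL) for 30 min.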
# Sfp PPTase inh = Sfp phosphopantetheinyl transferase inhibition; Biochemical Sfp PPTase activity, qHTS; Potency, µM, usual class: inhibitors; actives 3.5% (n = 310,000); AID 1490;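 also: the enzyme is Sfp with the accession as filed and its product quenches rhodamine fluorescence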
#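 Fluorescence-quenching assay: 15 nM Sfp-PPTase preincubated 15 min at room temperature with compound, then 5 uM rhodamine-CoA and 12.5 uM BHQ-2-labelled YbbR peptide added. Fluorescence (ex 525/em 598 nm) read at start and after 30 min; difference gives rate.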
# L3MBTL1 inh = L3MBTL1 (human) inhibition; Potency, µM (doses to about 57.1 µM), most hits filed as inhibitors; Q9Y468; AlphaScreen L3MBTL1–H3K9me1 peptide binding; actives 0.66% (n = 230,000); also: nearly all actives have a fitted effect of over 60% in size
# Target sequence (Q9Y468 whole entry, looked up): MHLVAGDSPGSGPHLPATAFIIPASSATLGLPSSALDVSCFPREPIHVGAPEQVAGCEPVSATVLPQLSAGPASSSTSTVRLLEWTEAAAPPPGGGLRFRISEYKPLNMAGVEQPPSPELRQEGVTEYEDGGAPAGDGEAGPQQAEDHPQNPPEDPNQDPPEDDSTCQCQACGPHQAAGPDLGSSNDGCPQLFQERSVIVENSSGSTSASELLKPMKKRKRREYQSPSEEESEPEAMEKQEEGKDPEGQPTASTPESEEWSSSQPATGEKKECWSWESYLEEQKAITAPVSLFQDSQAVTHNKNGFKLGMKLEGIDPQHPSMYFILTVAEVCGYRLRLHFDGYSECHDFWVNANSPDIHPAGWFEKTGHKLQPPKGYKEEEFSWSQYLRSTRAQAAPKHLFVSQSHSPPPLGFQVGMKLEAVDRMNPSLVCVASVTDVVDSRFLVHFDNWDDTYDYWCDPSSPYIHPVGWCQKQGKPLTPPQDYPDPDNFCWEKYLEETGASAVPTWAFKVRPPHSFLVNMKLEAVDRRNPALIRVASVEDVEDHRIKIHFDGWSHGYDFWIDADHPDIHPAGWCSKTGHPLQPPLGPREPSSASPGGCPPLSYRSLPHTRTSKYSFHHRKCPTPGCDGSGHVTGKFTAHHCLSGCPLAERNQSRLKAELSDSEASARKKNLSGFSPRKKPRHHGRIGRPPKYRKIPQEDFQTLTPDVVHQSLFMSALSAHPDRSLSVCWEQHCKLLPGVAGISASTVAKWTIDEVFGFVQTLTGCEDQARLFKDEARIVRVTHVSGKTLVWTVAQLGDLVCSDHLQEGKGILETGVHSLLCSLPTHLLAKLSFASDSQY
#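 Displacement of a biotinylated histone H3(1-15) peptide monomethylated at Lys9 (75 nM) from L3MBTL1 (50 nM) was measured by AlphaScreen after a 30 min room-temperature compound incubation; cefsulodin titration served as intraplate control.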
# G9a inh = inhibitors of human histone lysine methyltransferase G9a | Q96KQ7 | G9a H3K9 monomethylation, AlphaScreen, 2 h | Potency, µM (top dose mostly 102 µM), actives largely listed as inhibitors | actives 8.8% (n = 350,000) | AID 504332; also: nearly all actives have a fitted effect of over 75% in size
#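 Compounds were preincubated with 20 nM G9a for 15 min, after which biotinylated H3K9 peptide (500 nM) and SAM (20 uM) started a 2 h room-temperature reaction. Monomethylated product was quantified by antibody-based AlphaScreen chemiluminescence.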
# JMJD2A Tudor inh = blocks the human JMJD2A Tudor domain; Potency, µM (highest dose often 114 µM), hits mostly inhibitors; actives 4.4% (n = 390,000); AlphaScreen JMJD2A-Tudor / H3K4me3 peptide binding; O75164; AID 504339; also: nearly all actives have a fitted effect of over 50% in size
# A number is an active result; . = inactive; ? = inconclusive; / = no result shown; ! = not confirmed by another sample; [ ] = another dose, or the depositor's remark. Calls follow the shape of the dose curve; as a rule, active = well fitted curve in the direction sought with a large enough effect; inconclusive = small, poorly fitted or top-dose-only effect, or another doubt; inactive = no such curve, though single readings can be large; an effect the other way counts as inactive or inconclusive.
SMILES,BAZ2B inh,HP1b binding inh,Sfp PPTase inh,L3MBTL1 inh,G9a inh,JMJD2A Tudor inh
Cc1ccc(S(=O)(=O)N2CCN(c3nc(-c4cncs4)nc4ccccc34)CC2)cc1,/,.,/,/,/,.
CCNC(=O)/N=C1/NC(=O)C(C(C)C)O1 (centres undefined),.,.,.,.,?,7.94µM
Cc1cccc(NC(=O)CN2C(=S)NC(C)(C)CC2C)c1 (centres undefined),.,.,.,.,20µM,.
CCCCc1nc2cc(C(=O)N3CCCCC3CC(=O)OCC)ccc2o1 (centres undefined),.,.,.,/,.,.
CCc1ccc(OCC(=O)N(Cc2ccco2)Cc2ccccc2Cl)cc1,.,.,/,/,.,.
CN(C)CCN(C(=O)c1ccc2ccccc2c1)c1nc2ccc(Br)cc2s1,.,.,.,/,/,?
CCOc1ccc(NC(=O)Cn2c(=O)n(Cc3nc(-c4ccccc4)no3)c(=O)c3ccccc32)cc1,.,.,/,/,.,.
N#Cc1sc2nc(-c3cccs3)cc(-c3ccc(Cl)cc3)c2c1N,.,.,.,.,.,.
Cc1c(C2CC(=O)N(c3ccccc3)C2=O)[nH]n(-c2ccccc2)c1=O (centres undefined),?,.,.,.,35.5µM,.
NC(=S)n1[nH]c(-c2ccc([N+](=O)[O-])cc2)c(N=Nc2cccc(Cl)c2)c1=O,?,.,.,.,35.5µM,39.8µM
CNC(=O)c1ccc(NC(=O)COc2ccc(-c3nn(C)c(=O)c4ccccc34)cc2)cc1,.,.,/,/,.,.
Cc1cc(-c2ccccc2)nc2cc(C(=O)OC(C)C)nn12,.,.,.,.[2.29 µM],.[0.501 µM],.
CCN(CC)S(=O)(=O)c1ccc2c(c1)c(=O)c(C(=O)NCc1ccccc1Cl)cn2C,/,.,/,/,.,.
O=c1cc(-c2ccc(O)cc2)oc2cc(O)cc(O)c12,/,.,32µM!,/,.,.
COCCn1nnnc1C(c1cccc(OC)c1OC)N1CCN(C(=O)c2ccco2)CC1 (centres undefined),.,.,.,/,50.1µM,.
CC1(C)CC(=O)C(C2C3=C(CC(C)(C)CC3=O)Oc3ccccc32)=C(O)C1 (centres undefined),.,.,.,/,71µM,.
Cc1c(P(=S)(c2ccccc2)c2ccccc2)c2ccccc2n1C(=O)NCc1ccccc1,/,/,/,/,/,.
O=C(/C=C/c1cccc([N+](=O)[O-])c1)NC(=S)Nc1ccccc1C(=O)O,.,/,39.8µM,/,44.7µM,/
O=C(Nc1ccc(S(=O)(=O)N2CCOCC2)cc1)c1ccc(=O)[nH]c1,.,.,.,.,.,.
CC1CCC(N2CCN(S(C)(=O)=O)CC2)CC1 (centres undefined),32µM,45µM,.,/,?,3.2µM
O=C(NCc1n[nH]c(=S)n1-c1ccc(F)cc1)c1ccc(S(=O)(=O)N2CCCC2)cc1,.,.,.,/,?,28.2µM
N=C1c2ccccc2CN1NC(=O)COc1ccc(Cl)cc1,.,.,.,.,35.5µM,.
CCc1nnc(N/N=C/c2c(Cl)cccc2Cl)n1N,.,.,.,.,.,.
O=[N+]([O-])c1cc(Cl)ccc1NCCc1ccccn1,10µM,?,.,/,?,44.7µM
CC(=O)N[C@H]1CSSC[C@@H](C(=O)N2CCC[C@H]2C(=O)N2CCC[C@H]2C(=O)N[C@@H](CCCCN)C(=O)N[C@@H](CC(=O)O)C(N)=O)NC(=O)CNC(=O)[C@H](Cc2c[nH]c3ccccc23)NC(=O)[C@H](CCCNC(=N)N)NC(=O)[C@@H](Cc2ccc(Cl)c(Cl)c2)NC(=O)[C@H](Cc2cnc[nH]2)NC(=O)[C@H](CCC(=O)O)NC1=O,/,/,.,/,/,/
SMILES,BAZ2B inh,HP1b binding inh,Sfp PPTase inh,L3MBTL1 inh,G9a inh,JMJD2A Tudor inh
O=C(/C=C\c1ccccc1)c1ccccc1O,/,/,.,/,/,/
CCOC(=O)CN1NC2(CCCC(C)C2)NC1=S (centres undefined),.,.,25µM,/,10µM,50µM
CSc1ccccc1NC(=O)Cn1nc([N+](=O)[O-])cc1C,.,.,56µM,.,28µM,.
Cc1noc(NS(=O)(=O)c2ccc(N/C=C\C(=O)c3ccccc3)cc2)c1C,.,.,.,.,50µM,.[11.4 µM]
Cc1cccc(C)c1OCc1cn(CC(=O)c2ccc(O)cc2)nn1,/,.,/,/,/,89.1µM
Cc1cc(C)cc(NC(=O)c2ccc3c(c2)nnn3C2CCCC2)c1,.,.,/,/,.,.
COc1ccc(CNC(=O)C[C@H]2C[C@H](C(=O)N3CCCCC3)[C@@]3(C)c4[nH]c5cc(-c6ccco6)ccc5c4CCN3C2=O)cc1OC,/,?,/,?,/,56µM
COc1ccc(-c2sc3ccccc3c2-c2ccc(OCCN3CCCCC3)cc2)cc1,/,.,/,.,/,44.7µM
Cc1ccc(S(=O)(=O)Nc2nc(C)c(C(=O)NNS(=O)(=O)c3ccccc3)s2)cc1,.,.,.,.,50µM,.
O=C(Nc1ccc(F)cc1F)C(Cc1ccccc1)N1Cc2ccccc2C1=O (centres undefined),.,.,/,/,.,.
Cc1cc(C)n2nc(C(=O)NCCc3ccccc3)nc2n1,.,.,?,/,?,.
COc1cccc(NC(=O)/C(C#N)=C\c2cn(Cc3ccc(C)cc3)c3ccccc23)c1,.,.,/,/,.,.
COCCNC(=O)CCSc1nc(-c2ccc3c(c2)OCO3)cc(C(F)(F)F)n1,?,.,/,/,.,.
CCCS(=O)(=O)c1c(S(=O)(=O)CCC)c2c(N)cccn2c1C(=O)c1ccc(F)cc1,?,.,22µM,/,?,?
Cc1ccc(NC(=O)Cn2ncn3c(cc4ccccc43)c2=O)cc1C,.,.,/,/,.,.
C/C(CCN1CCCCc2nc(C)c(C)cc21)=N\OC[C@@H](O)[C@H]1O[C@@H]2OC(C)(C)O[C@@H]2[C@H]1O,.,/,.,.,50µM,/
CC(C)c1ccc(O)c(NC(=O)c2cncc(Br)c2)c1,.,.,.,.,40µM,.
O=C(O)CCc1ccc(-c2cccs2)n1NC(=O)c1ccco1,.,.,.,/,.,.
CCc1ccccc1NC(=O)Cn1c(=O)n(-c2ccc(C)c(C)c2)c(=O)c2oc3ccccc3c21,.,.,/,/,.,.
CN(C)c1ccc(/C=N/O)cc1,.,.,.,/,.,.
C=C(C)C(=O)Nc1ccc2c(c1)OCCOCCOCCO2,11µM,13µM,.,3.5µM,10µM,18µM
CC1Cc2cc(/C(O)=C3/C(=O)C(=O)N(Cc4cccnc4)C3c3cccc(O)c3)ccc2O1 (centres undefined),.,.,.,/,?,.
C/C(=N\NC(=O)Cc1c(F)cccc1Cl)c1cccnc1,.,.,.,/,50.1µM,.
Cc1ccccc1OCCC(=O)Nc1ccc(N2CCOCC2)cc1N1CCOCC1,.,.,/,.,44.7µM,.
CCOC(=O)C(=CN=C(N)Nc1nc2ccccc2o1)C(=O)OCC,.,.,.,.,.,.
O=C1C=CC(=O)N1CCNc1ncc(C(F)(F)F)cc1Cl,.,.,7.1µM,.,2.5µM,?
